From PubChem BioAssay (Tox21) come the findings set out here.

Where “and” joins values, the source holds several entries; their conditions need not be identical. Equal values may be shown once. Records with an inconclusive call do not appear. Unmarked numbers belong to inactive results. Calls of active or inactive are those of the source. Unless noted, calls come from the whole dose curve; as a rule, active = well fitted curve in the direction sought with a large enough effect in the repeat runs; inconclusive = weak or mixed curves; inactive = no such curve, though single readings can be large; an effect the other way counts as inactive or inconclusive.

A short description of experiment [1]: qHTS assay to identify small molecule agonists of the estrogen related receptor signaling pathway with the pleiotropic PPARgamma coactivator (PGC) (AID 1224823). The method in brief: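 Luminescence from One-Glo reagent (30 min, room temperature) was read after 18 h compound treatment at 37 C of PGC/ERR cells plated 6 h beforehand; compounds delivered in DMSO by pin tool.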

Experiment [2] can be described thus: qHTS assay to identify small molecule antagonists of the estrogen related receptor (ERR) signaling pathway from Tox21 library - cell viability counter screen (AID 1224834). Note: nearly all actives have a fitted effect of over 30% in size. The method in brief: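 Compounds in DMSO were pinned onto ERR cells that had been incubated for 6 h, and the plates were held at 37 C for 17.5 h. CellTiter-Fluor reagent was then added and fluorescence was measured after 30 min.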
For orientation: Quantitative high-throughput screening tests each substance at several concentrations.

Experiment [3] is described as follows: qHTS assay to identify small molecule agonists of the constitutive androstane receptor (CAR) signaling pathway - cell viability counter screen (AID 1224836). Note: series mostly up to about 92 µM; nearly all actives have a fitted effect of over 45% in size. The method in brief:
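23 h treatment, 37 C, 5% CO2. Cell line: HepG2 stably expressing hCAR with a CYP2B6-2.2kb construct. Co-treatment: PK11195, 0.75 uM final. Read-out: CellTiter-Fluor fluorescence intensity.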

A short description of experiment [4]: qHTS assay to identify small molecule antagonists of the constitutive androstane receptor (CAR) signaling pathway - cell viability counter screen (AID 1224837). Note: series mostly up to about 92 µM; nearly all actives have a fitted effect of over 45% in size. The gist of the method:
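Cells are seeded, rested 4 hr at 37 C/5% CO2, dosed with compound (15-point series) and 50 nM CITCO, incubated a further 23 hr, and then CellTiter-Fluor reagent is added before fluorescence is read. The line is HepG2 with stable hCAR and CYP2B6-2.2kb.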

Experiment [5] deals with Nuclear receptor subfamily 1 group I member 3 (Homo sapiens) (UniProt Q14994). The experiment can be described thus: qHTS assay to identify small molecule antagonists of the constitutive androstane receptor (CAR) signaling pathway (AID 1224838).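 Note: HepG2 cells stably expressing hCAR with CYP2B6 luciferase reporter stimulated by CITCO; nearly all actives have a fitted effect of over 40% in size.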 Note: potency is the fitted concentration of half-maximal effect. The gist of the method: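 Luminescence from a CYP2B6-2.2kb promoter reporter in hCAR-expressing HepG2 cells reflects CAR signaling. Cells received compounds at 15 concentrations and 50 nM CITCO (final), then incubated 24 h at 37 C/5% CO2.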
Chain of Nuclear receptor subfamily 1 group I member 3 (Homo sapiens) (Q14994 whole entry, looked up): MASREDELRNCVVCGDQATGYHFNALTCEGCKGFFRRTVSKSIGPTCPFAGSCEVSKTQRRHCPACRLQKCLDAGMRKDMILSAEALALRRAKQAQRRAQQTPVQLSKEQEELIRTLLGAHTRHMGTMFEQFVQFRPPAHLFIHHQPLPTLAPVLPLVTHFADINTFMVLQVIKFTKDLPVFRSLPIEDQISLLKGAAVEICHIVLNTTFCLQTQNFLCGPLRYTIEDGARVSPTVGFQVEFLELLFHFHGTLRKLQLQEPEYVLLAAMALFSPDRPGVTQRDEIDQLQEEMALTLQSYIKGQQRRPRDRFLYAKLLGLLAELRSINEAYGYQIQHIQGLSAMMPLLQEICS

Experiment [6] has the same target. The experiment can be described thus: qHTS assay to identify small molecule agonists of the constitutive androstane receptor (CAR) signaling pathway (AID 1224839).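 For activation: HepG2 cells stably carrying human CAR and a CYP2B6 luciferase reporter; series mostly up to about 92 µM.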 Note: nearly all actives have a fitted effect of over 15% in size. Note: potency is the fitted concentration of half-maximal effect. The method in brief: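 Compounds tested at 15 concentrations on HepG2 cells stably harbouring hCAR and CYP2B6-2.2kb reporter constructs, co-treated with PK11195 (0.75 uM final), 24 h at 37 C; luminescent reporter signal quantified.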

Experiment [7] can be described thus: qHTS assay to identify small molecule antagonists of the estrogen related receptor signaling pathway with the pleiotropic PPARgamma coactivator (PGC) from Tox21 10K library - cell viability counter screen (AID 1224840; active = well fitted cell-killing curve with a large enough effect in the repeat runs, not every such curve was filed as active; note: nearly all actives have a fitted effect of over 40% in size). The gist of the method:
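Cell viability is measured by CellTiter-Fluor fluorescence in PGC/ERR cells that receive compounds after a 6-hour attachment period and are then incubated 17.5 hours at 37 C.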

Experiment [8] can be described thus: qHTS assay to identify small molecule agonists of the estrogen related receptor signaling pathway with the pleiotropic PPARgamma coactivator (PGC) from Tox21 10K library (AID 1224842). Note: nearly all actives have a fitted effect of over 15% in size. The method in brief: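 PGC/ERR reporter cells (NTP line) were seeded 2,000 per well, rested 6 h at 37 C/5% CO2, then pin-dosed with compounds in DMSO for 18 h at 37 C; luciferase read by One-Glo luminescence after 30 min at room temperature.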

In experiment [9] the target is Luciferin 4-monooxygenase (Photinus pyralis) (UniProt P08659). Kind of experiment: qHTS assay to identify small molecule inhibitors of firefly luciferase (AID 1224835). For activity change, negative = inhibition: series mostly up to about 120 µM. Note: nearly all actives have a fitted effect of over 25% in size. Note: potency is the fitted concentration of half-maximal effect. The method in brief:
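Quantitative HTS format; KM concentrations of both substrates. Purified P. pyralis FLuc activity quantified from luminescence images.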

A short description of experiment [10]: qHTS assay to identify small molecule antagonists of the estrogen related receptor signaling pathway with the pleiotropic PPARgamma coactivator (PGC) from Tox21 10K library (AID 1224841; call rule not given here; note: series mostly up to about 92 µM; actives are mostly falling curves and most rising ones were filed inactive; nearly all actives have a fitted effect of over 50% in size). The gist of the method:
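Cells stably carrying the PGC/ERR reporter, seeded at 2,000 per well, received pin-transferred compounds 6 h post-plating. Exposure lasted 18 h at 37 C. Signal: One-Glo luminescence.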
% is set by controls: 0 for no effect and ±100 for the full control effect.

Chain of Luciferin 4-monooxygenase (Photinus pyralis) (P08659 whole entry, looked up): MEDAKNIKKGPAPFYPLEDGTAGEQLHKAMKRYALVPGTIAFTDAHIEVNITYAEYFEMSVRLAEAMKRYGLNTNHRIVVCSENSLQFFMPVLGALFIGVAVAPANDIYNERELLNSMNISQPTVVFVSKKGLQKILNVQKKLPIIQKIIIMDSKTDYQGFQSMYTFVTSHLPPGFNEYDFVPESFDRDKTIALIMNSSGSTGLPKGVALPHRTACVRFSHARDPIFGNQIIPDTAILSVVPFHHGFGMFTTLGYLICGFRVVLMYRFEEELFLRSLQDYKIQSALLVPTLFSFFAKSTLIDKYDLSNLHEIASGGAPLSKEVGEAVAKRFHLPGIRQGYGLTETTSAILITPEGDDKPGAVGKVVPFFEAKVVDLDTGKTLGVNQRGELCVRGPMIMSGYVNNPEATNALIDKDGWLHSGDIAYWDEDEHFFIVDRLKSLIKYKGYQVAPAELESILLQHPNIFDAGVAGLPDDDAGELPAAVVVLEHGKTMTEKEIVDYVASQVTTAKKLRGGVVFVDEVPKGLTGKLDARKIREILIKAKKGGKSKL

With `OCCCBr`, the call in experiment [1] was inactive. Besides, the Potency result in [2], in [3], in experiment [4], in experiment [5], in experiment [6] and in experiment [7] was “inactive” in each case. The Potency result in experiment [8] is “inactive”.

As to `C=CC(=O)NCNC(=O)C=C`, the outcome in [1] was inactive. Also, the Potency entry in experiment [2], in [9], in [4], in experiment [6] and in [10] was “inactive” in each case.

Turning to `CCCCNP(N)(N)=S`, the Potency result in [2], in experiment [9], in [3] and in [4] was “inactive” throughout.

Turning to `CCOP(=S)(OCC)Oc1cc(Cl)c(Br)cc1Cl`, the Potency result in [2], in experiment [9], in experiment [3], in experiment [4], in experiment [5] and in [7] was “inactive” in each case. The Potency in [6] is 21.7 µM (active).

Take `C=CCCl`: the Potency result in [2], in experiment [9], in experiment [3], in experiment [4], in experiment [5] and in experiment [6] was “inactive” in each case. Moreover, the Potency entry in experiment [7] was “inactive”.

Take `CCOP(=S)(OCC)Oc1nc(Cl)c(Cl)cc1Cl`: the Potency result in experiment [2], in experiment [9], in experiment [3], in [4], in experiment [5] and in experiment [7] was “inactive” each time. The Potency in experiment [6] was 27.4 µM (active) and 30.6 µM (active).

Consider `CC(C)=CCOc1c2occc2cc2ccc(=O)oc12`, for which the outcome in experiment [1] was inactive. In addition, the Potency result in experiment [2], in experiment [9], in experiment [3], in experiment [4], in [5] and in experiment [7] was “inactive” throughout. Further, the Potency entry in experiment [10] and in [8] was “inactive” throughout. In [6], the Potency was 10.6 µM (active).

As for `CC(=O)[C@H]1CC[C@H]2[C@@H]3CC[C@H]4C[C@](C)(O)CC[C@]4(C)[C@H]3CC[C@]12C`, the result in experiment [1] was inactive. The Potency result in experiment [2], in experiment [9], in [3], in experiment [4], in [5] and in [6] was “inactive” each time. In addition, the Potency result in [7], in experiment [10] and in experiment [8] was “inactive” throughout.

Take `CCCCOC(=O)c1ccccc1C(=O)OCc1ccccc1`: the compound was called inactive in experiment [1]. In addition, the Potency entry in experiment [3], in experiment [4], in experiment [5], in experiment [10] and in [8] was “inactive” throughout. Further, the Potency in experiment [6] was 54.5 µM (active).

Turning to `CCN(C)N=O`, the Potency result in [2], in [9], in [3], in experiment [4], in experiment [5] and in [6] was “inactive” throughout. Also, in experiment [7], the Potency result was “inactive”.

On to `CCOC(=O)C(Cl)C(C)=O` (stereo not drawn), for which the Potency result in experiment [2], in experiment [9], in [3] and in experiment [4] was “inactive” throughout.

Regarding `ClCCCCBr`, the Potency result in [2], in experiment [9], in experiment [3], in experiment [4], in [5] and in experiment [6] was “inactive” in each case. In addition, in [7], the Potency result is “inactive”.

Regarding `C[C@]12CC[C@H]3[C@@H](CCC4=CC(=O)CC[C@@H]43)[C@@H]1CC[C@@H]2OC(=O)CCC1CCCCC1`, the Potency result in [2], in experiment [9], in [3], in experiment [4], in [5] and in experiment [6] was “inactive” throughout. Further, in experiment [7], the Potency entry was “inactive”.

For the compound `COCCOCCO`, the compound was called inactive in experiment [1]. Further, the Potency entry in experiment [2], in experiment [3], in experiment [4], in experiment [5], in [6] and in experiment [7] was “inactive” in each case. Besides, the Potency result in experiment [10] and in experiment [8] was “inactive” in each case.

For the compound `CCCCCCCCCC(=O)O[C@H]1CC[C@H]2[C@@H]3CCC4=CC(=O)CC[C@@H]4[C@H]3CC[C@]12C`, the Potency result in experiment [2], in experiment [9], in [3], in experiment [4], in experiment [5] and in experiment [6] was “inactive” throughout. Also, the Potency entry in experiment [7] was “inactive”.

Take `O=NN1CCNCC1`: the Potency result in experiment [2], in [9], in experiment [3], in experiment [4], in experiment [5] and in [6] was “inactive” throughout.

As for `BrCCCCBr`, the Potency result in experiment [2], in experiment [9], in experiment [3] and in experiment [4] was “inactive” in each case.

Regarding `NCC(CC(=O)O)c1ccc(Cl)cc1` (stereo not drawn), the call in experiment [1] was inactive. For the same compound, the viability change, negative = cytotoxic in experiment [2] was 4.17% [at 0.349 µM]; in experiment [7] it was 7.5% [at 0.349 µM]. For the same compound, the activity change, negative = inhibition in experiment [9] was 0.511% [at 0.435 µM]. Moreover, the activity change, negative = cytotoxicity in [4] was 8.53% [at 0.349 µM]. Moreover, in experiment [10], the activity, negative = inhibition was -1% [at 0.349 µM]. Moreover, the activation in experiment [8] was -1% [at 0.349 µM].

Regarding `CC(O)(CS(=O)(=O)c1ccc(F)cc1)C(=O)Nc1ccc(C#N)c(C(F)(F)F)c1` (stereo not drawn), in [1], the outcome was inactive. Besides, the Potency result in experiment [2], in experiment [9], in experiment [3], in experiment [4], in experiment [5] and in experiment [6] was “inactive” each time. The Potency entry in [7] and in [8] was “inactive” throughout.

As for `CCCCCCCCOC(=O)c1ccc(C(=O)OCCCCCCCC)c(C(=O)OCCCCCCCC)c1`, the Potency result in experiment [2], in experiment [9], in experiment [3], in experiment [4], in experiment [5] and in [6] was “inactive” in each case. Moreover, in experiment [7], the Potency entry was “inactive”.

For the compound `CCOC(=O)CBr`, the Potency result in experiment [2], in [9], in experiment [3], in [4], in experiment [5] and in [6] was “inactive” each time. Further, the Potency entry in experiment [7] is “inactive”.

For `O=[N+]([O-])c1ccccc1CCl`, the Potency entry in experiment [2], in experiment [9], in experiment [3], in experiment [4], in experiment [5] and in experiment [6] was “inactive” in each case. Also, the Potency entry in [7] was “inactive”.

Take `c1cc2ccc3cccc4ccc(c1)c2c34`: in [1], the compound was classed as inactive. The Potency entry in experiment [9], in experiment [3], in experiment [4], in [5], in [7] and in [10] was “inactive” each time. For the same compound, the Potency in experiment [6] was 36 µM (active).

As to `O=S(=O)(O)C(F)(F)C(F)(F)C(F)(F)C(F)(F)F`, the compound was called inactive in [1]. Further, the Potency entry in experiment [2], in experiment [9], in experiment [3], in experiment [4], in experiment [7] and in experiment [8] was “inactive” throughout. The Potency in experiment [6] is 32.5 µM (active).

With `C/C=C/C=O`, the Potency entry in experiment [2], in experiment [9], in experiment [3], in experiment [4], in experiment [5] and in experiment [6] was “inactive” each time. The Potency result in [7] was “inactive”.

For `CCCCN(N=O)C(=N)N[N+](=O)[O-]`, the Potency result in experiment [2], in experiment [9], in [3], in experiment [4] and in experiment [6] was “inactive” throughout. In [5], the Potency is 31.3 µM (active).

In the case of `COc1c(C(C)(C)C)cc([N+](=O)[O-])c(C)c1[N+](=O)[O-]`, the Potency entry in experiment [2], in experiment [9], in [3], in experiment [4] and in [5] was “inactive” throughout. In addition, the Potency in experiment [6] is 24.1 µM (active).

As to `NC(=O)CI`, the compound was classed as inactive in [1]. Besides, the Potency entry in [2], in [3], in experiment [4], in [6], in experiment [7] and in experiment [10] was “inactive” in each case. Also, in experiment [8], the Potency result was “inactive”. Besides, in [9], the Potency is 80.4 µM (active).
